# Assay results published in PubChem BioAssay AID651813 (National Center for Advancing Translational Sciences (NCATS), 2012).
# Screen size: about 2,100 compounds; about 1,100 (52%) were called active. About 27% were inconclusive and are not listed. Calls follow the shape of the dose curve; as a rule, active = well fitted inhibition curve with a large enough effect; inconclusive = small, poorly fitted or top-dose-only effect; inactive = no such curve, though single readings can be large or run the other way. The set was probably picked from earlier hits. This is one part of the list.
# Target: DNA dC->dU-editing enzyme APOBEC-3G (Homo sapiens) (UniProt Q9HC16)
# Sequence (Q9HC16 whole entry, looked up): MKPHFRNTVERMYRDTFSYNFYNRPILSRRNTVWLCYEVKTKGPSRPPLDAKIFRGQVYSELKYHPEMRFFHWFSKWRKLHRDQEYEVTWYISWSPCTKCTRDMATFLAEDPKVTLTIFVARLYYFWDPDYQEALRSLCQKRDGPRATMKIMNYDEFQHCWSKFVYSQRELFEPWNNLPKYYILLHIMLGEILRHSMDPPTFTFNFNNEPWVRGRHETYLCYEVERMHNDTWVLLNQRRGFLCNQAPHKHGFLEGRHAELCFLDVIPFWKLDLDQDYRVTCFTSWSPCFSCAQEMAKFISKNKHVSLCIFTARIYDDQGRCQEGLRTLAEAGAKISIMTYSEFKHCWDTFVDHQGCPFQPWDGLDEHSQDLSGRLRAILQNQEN
# Test: qHTS for inhibitors of Vif-A3G interactions: Cherry picks counterscreen;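 also: hits raise yellow fluorescence by blocking Vif-driven A3G-eYFP degradation; nearly all actives have a fitted effect of over 70% in size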;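 as to max response: max response given as percent of control signal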
# Conditions: HeLa A3G-eYFP + Vif (tagged APOBEC3G with the HIV-1 protein that degrades it), eYFP fluorescence, 24 h
# Text: The recent discovery and characterization of host restriction factors, which provide a potent defense to invading retroviruses, has provided new targets for antiviral drug development. APOBEC3G (A3G) and APOBEC3F (A3F) are potent cytidine deaminases that block HIV-1 replication; HIV-1 expresses the Vif protein, which counteracts A3G and A3F by binding to them and inducing their proteasomal degradation. The Vif-A3G and Vif-A3F interactions provide two potential targets for development of small molecules which can interfere with the ability of Vif to degrade A3G or A3F. […] To identify inhibitors that can interfere with Vif mediated degradation of A3G and A3F, we have developed Hela cell lines that stably express A3G or A3F tagged with eYFP at the C-terminal end (A3G-eYFP or A3F-eYFP, respectively) and Vif. In the absence of an inhibitor, Vif induces degradation of A3G-eYFP and A3F-eYFP, and the cells are not fluorescent. In the presence of an inhibitor, it is expected that Vif will be unable to degrade A3G-eYFP and/or A3F-eYFP, resulting in an increase in yellow fluorescence. In this counterscreen assay, Vif A3G was screened against the cherry picks ordered from the MLSMR. NIH Chemical Genomics Center [NCGC] NIH Molecular Libraries Probe Centers Network [MLPCN] MLPCN Grant: MH093245 Assay Submitter (PI): Vinay Pathak, National Cancer Institute
# A3G-Vif cells were harvested from T225 flask and resuspended in phenol free OPTI-MEM medium with 5% FBS. Then 5 uL of 140,000 cells/mL resuspended cells was dispensed into each well of low base Aurora COC 1,536-well plates (black walled, clear bottom) using a Multidrop Combi dispenser. After overnight culture at 37 deg C with 5% CO2, a total of 23 nL of compounds at 5 selected concentrations from the NPC or positive control (2 mM stock of MG132) in DMSO was transferred to each well of the assay plate using a pintool (Kalypsys, San Diego, CA), and the plates were further incubated at 37 deg C with 5% CO2 for 24 hours. After that, the plates were measured on Acumen Explorer (TTP Lab Tech). The fluorescence was detected by 488 nm/Ex and […].
# Potency is read from the fitted curve at half-maximal effect.
Structure (SMILES),Potency,max response
CN1C(=O)C(=Cc2ccc(N3CCCCC3)o2)C(=O)N(C)C1=S,2.91 µM (active),
ClCCN(CCCl)c1ccc(C=Cc2ccncn2)cc1,,-8.89% (inactive)
CN1CCN(c2ccc(/C=C3\C(=O)NC(=S)N(c4cccc(Br)c4)C3=O)o2)CC1,16.4 µM (active),
CCN(CC)c1ccc(C=C2C(=O)N(C)C(=S)N(C)C2=O)o1,6.27 µM (active),
Cc1ccccc1-n1c(/C=C/c2ccc(N(C)C)cc2)nc2ccccc2c1=O,1.46 µM (active),
O=C(Cc1ccccc1)c1ccccn1,12.5 µM (active),
O=C1NC(=S)SC1=Cc1ccc(N(CCCl)CCCl)cc1,15.8 µM (active),
CC(=O)O[C@@]12CO[C@@H]1C[C@H](OC1OCC(O)C(O)C1O)[C@@]1(C)C(=O)[C@H](O)C3=C(C)[C@@H](OC(=O)[C@H](O)[C@@H](NC(=O)c4ccccc4)c4ccccc4)C[C@@](O)([C@@H](OC(=O)c4ccccc4)C12)C3(C)C (some centres not stated),1.25 µM (active),
Cc1cc(N2CCCC2)ccc1C=C(C#N)C#N,11.6 µM (active),
CCN(CC)c1ccc(N=Cc2c(O)n(CCC3=CCCCC3)c(=O)[nH]c2=O)cc1,23.1 µM (active),
CN1C(=O)C(=Cc2ccc(N3CCOCC3)o2)C(=O)N(C)C1=O,23.1 µM (active),
CN1/C(=C\C=C2C(=O)NC(=O)NC2=O)C(C)(C)c2ccccc21,2.91 µM (active),
CC(C)c1ccc(N2C(=O)NC(=O)/C(=C\C=C\c3ccco3)C2=O)cc1,14 µM (active),
Cc1cccc(-n2c(O)c(/C=C/C=Nc3ccccc3)c(=O)[nH]c2=O)c1,,59.1% (inactive)
CN1C(=O)/C(=C/c2ccc(N3CCCCCC3)o2)C(=O)NC1=S,15.8 µM (active),
Cc1cccc(-n2c(/C=C/c3c(C)[nH]c4ccccc34)nc3ccccc3c2=O)c1,18.4 µM (active),
CCN(CC)c1ccc(/C=C2\C(=O)NC(=S)N(c3ccc(OC)cc3OC)C2=O)o1,18.4 µM (active),
Cc1nn(Cc2ccccc2)c(C)c1C(=O)OCC(=O)Nc1ccccc1SCC#N,15.8 µM (active),
COc1ccc(-c2ccc(OC)c(OC)c2OC)cc1,3.96 µM (active),

Structure (SMILES),Potency,max response
O=c1[nH]c(CN2CC=C(c3ccccc3)CC2)nc2scc(-c3ccccc3)c12,8.2 µM (active),
Cc1cc(/C=C2\C(=O)NC(=O)N(c3ccc(Br)cc3)C2=O)c(C)n1C,,8.75% (inactive)
CC(=O)Nc1cccc(-c2ccnc3c2CC(C(=O)NCc2ccco2)O3)c1 (configuration not stated),6.27 µM (active),
COc1ccc2nc(NC(=O)c3nc(S(=O)(=O)Cc4cccc(C)c4)ncc3Cl)sc2c1,,58.8% (inactive)
COc1ccc(-n2cnc3cc(C(=O)N4CCC5(CC4)OCCO5)ccc32)cc1,9.94 µM (active),
C=C1C(=O)OC2C1CCC(C)C1(O)C=CC(=O)C21C (configuration not stated),8.86 µM (active),
CCN1C(=O)/C(=C/c2ccc(N(CC)CC)cc2OC)C(=O)NC1=S,18.4 µM (active),
Nc1ccc2c3c(cccc13)-c1ccccc1-2,2.31 µM (active),
CC1=CC(=Cc2sc3ccccc3[n+]2C)C=C(C)O1,20.6 µM (active),
O=C1NC(=O)N(c2ccc3c(c2)OCO3)C(=O)/C1=C\c1ccc(N2CCCCC2)o1,20.6 µM (active),
CCN(CC)c1ccc(N=Cc2c(O)n(Cc3ccccc3)c(=O)[nH]c2=O)cc1,13 µM (active),
COc1ccc(-n2c(/C=C/c3ccc(O)c(OC)c3)nc3ccccc3c2=O)cc1,23.1 µM (active),
CN(C)c1ccc(C(=O)c2ccc(N(C)C)cc2)cc1,1.58 µM (active),
COc1cccc(C2=CC(c3cc(Br)ccc3F)n3nnnc3N2)c1 (configuration not stated),1.84 µM (active),
Cc1ccccc1-n1c(O)c(/C=C/C=Nc2ccccc2)c(=O)[nH]c1=O,,55.1% (inactive)
O=c1c2ccccc2nc(/C=C/c2ccc([N+](=O)[O-])o2)n1-c1ccc(O)cc1,8.86 µM (active),
CCN(CC)c1ccc2c(cc1=O)[C@@H](NC)CCc1cc(OC)c(OC)c(OC)c1-2,2.5 µM (active),
O=Cc1c(C(=O)O)n(Cc2ccc(Cl)cc2)c2ccccc12,3.66 µM (active),
CCS(=O)(=O)N1N=C(c2cccc(NS(C)(=O)=O)c2)CC1c1ccccc1 (configuration not stated),20.6 µM (active),

Structure (SMILES),Potency,max response
COc1cc2c(cc1O)[C@@H]1Cc3ccc(OC)c(O)c3CN1CC2,12.5 µM (active),
COc1cc(C2C(C#N)=C(N)Oc3cc(O)ccc32)cc(OC)c1OC (configuration not stated),1.77 µM (active),
CCN(CC)c1ccc(/C=C2\C(=O)NC(=S)N(C)C2=O)o1,14 µM (active),
O=C1NC(=O)N(c2ccc3c(c2)OCO3)C(=O)/C1=C/c1ccc(N2CCCCC2)o1,23.1 µM (active),
CCCCNC(=O)/C(C#N)=c1\s/c(=C\c2ccccc2OC(F)F)c(=O)n1CCCOC,18.4 µM (active),
CC(=O)OC1C2(CC3N4C(=O)C5(CO)SSC4(CC31O)C(=O)N5C)OC(C)C(C)(C)C2=O (configuration not stated),12.5 µM (active),
C=CCn1c(O)c(C(C)=Nc2ccc(N(CC)CC)cc2)c(=O)[nH]c1=O,9.94 µM (active),
CC(C)c1ccc(N2C(=O)NC(=O)/C(=C/C=C/c3ccco3)C2=O)cc1,14 µM (active),
CN1C(=O)C(=Cc2ccc(N3CCOCC3)o2)C(=O)N(C)C1=S,20.6 µM (active),
Cc1c(Cl)cccc1NC(=O)c1oc2ccc(S(=O)(=O)N3CCC4(CC3)OCCO4)cc2c1C,7.31 µM (active),
Cc1cc(N(CCCl)CCCl)ccc1C=Cc1ccncn1,20.6 µM (active),
Cc1cccc(-n2c(/C=C/c3ccc([N+](=O)[O-])o3)nc3ccccc3c2=O)c1,5.17 µM (active),
N#CC1=C(N)Oc2c(c(=O)sc3ccccc23)C1c1cccnc1 (configuration not stated),5.59 µM (active),
NC(=Nc1ccccc1)NN=Cc1c[nH]c2ccccc12,2.23 µM (active),
CCCCn1c(O)c(C(=O)/C=C/c2c[nH]c3ccccc23)c(=O)[nH]c1=O,4.44 µM (active),
Cc1cccc(CN2CCCC(C(=O)c3cccc(OC(C)C)c3)C2)n1 (configuration not stated),,2.93% (inactive)
Cc1ccc(CNC(=O)c2ccccc2NC(=O)c2nsc3ccccc23)cc1,23.1 µM (active),
CN1C(=O)/C(=C\c2ccc(N3CCCCC3)o2)C(=O)NC1=S,17.7 µM (active),
O=c1nc(/C=C/c2ccc(Cl)cc2Cl)cc(C(F)(F)F)[nH]1,17.7 µM (active),
